Reference: PubChem BioAssay AID1347426 (Functional Genomics Laboratory (NCATS/FGL), 2020)
About 1,400 (4.5%) of roughly 31,000 sequences were called active. Many of the other results were omitted from the sample, so actives are more common in it than they were. A number with no mark means an inactive call.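 Rule for the calls: active = median seed-adjusted z-score above 1 or below -1; inactive = the rest.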

Assay: Novel Modifiers of Survival Motor Neuron (SMN) Protein: Gene Identification via Genome-wide siRNA Screen;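 note: luminescence tracks full-length SMN protein made from the SMN2 reporter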
Settings: HEK293T SMN2-luciferase reporter, siRNA knockdown, 72 h; actives lie on both sides
Outline: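 Luciferase signal, proportional to full-length SMN made from an SMN2 cDNA reporter in stable HEK293T cells, was read 72 h after siRNA reverse transfection. Values were expressed as MAD scores after non-targeting-control normalization and log10 conversion; seed analysis flagged off-targets.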

Sequence	median seed-adjusted z-score
GUGCUAAUCUCAAUACCGATT against ZRANB1	-0.347
CUAUCUCACCAAGAUCUAUTT against PODN	0.589
ACGGCUACGUGGUAAAGGATT against RPS6KA1	0.194
GAGGUGAACUGGAAGCGAATT against MBOAT1	-1.22 (active)
GGUGUAAAAGUGAUUAUAATT against LCLAT1	0
CCGUUGUUGUAAGAAGAAATT against MICA	-0.0635
CCAAGCAAAUAGUAGAAGATT against CYLC1	0.177
GCAUCACCUUCUUUCGGAUTT against UNC13A	-2.1 (active)
GUGUUUAAGGGCUUUUGAATT against CBR3	0.057
UCUGCUAACCUGAAAGUAATT against CARD8	0.115
AGUUCCCUUUGUAACCAUATT against ZNF669	0.175
GCGUCGUGGUCAUGAACAATT against PIP5K1C	-0.13
CAAUCCAGGUGAUCGCAAATT against TPMT	0.19
GGCGACUGUUUAUACAUGATT against ALDH7A1	-0.406
GCGUGUCAGCUGUUCAUUATT against OSBPL5	0.638
CCAUCUCAGGAGUUAGCUATT against ZNF281	1.19 (active)
UCACUAUCAGUACCCAUUATT against CHRNB1	0.16
CCACUAAACUGCGAGAGAATT against CEBPD	-0.101
AGCGCAUGAUUGACAGUGATT against CACNG1	-0.452
GAUCGACUGCUAGAGAGUATT against DCLK1	0.193
GACUUACCUUCUGAGCAUATT against ZNF792	0
GACCUUCCACAGUACAUCATT against MAST3	-0.642

Sequence	median seed-adjusted z-score
GCAUUGCCUCUAUACCAGATT against MALT1	0.442
GCAAUGCCCUCUAUCAAUATT against IP6K1	-0.317
CACGAGCUAAAGUAAAAUATT against EGLN1	2.05 (active)
CUAUUGUAAAAGUAUGGAATT against ARL6IP2	0.274
CGAAGACACGUAGCCCUAATT against PUS3	0.584
GCCUAUAACAUGCAAACUUTT against HOXC5	0.507
ACAGCUCCGUGUUGACUCATT against FOXG1	0.749
GGGUUUUUGCGCUUCAAAATT against GALNAC4S-6ST	0.218
GGGUAAACGAUUCCAGCAATT against N-PAC	0.0542
GGGAGACGGUAGAAUCAGATT against ATP13A4	-1.09 (active)
GCGCGUUGGUACAAUGGAATT against GOT1	0.0103
CGAUCAAUGUUAGAAGUUATT against ACTR2	0.548
CUACCAGCAUGUGAUGUUUTT against CH25H	-0.264
GGGUAUCACCUCACGCUUATT against ABCA12	0.0759
CCAUCUCCAGUUGUAUUUUTT against CHKA	-0.558
GACCCAUGGUAAAAUGCAATT against TWIST1	-0.159
GUAUAGGGCCUGUAAGUUUTT against LANCL1	0
GGGUCUCAGAAGACGUGUATT against CRAT	-1.42 (active)
CUGGUACAGUGAUCGGGAATT against PCDH12	0.0177
CCUCAUAAGUGUAAGAUAUTT against ZNF799	-1.02 (active)
GCAGAAAAGAACAACUUGUTT against RAB11B	-0.857
CGAAAACAGGAGAUCAUUATT against CAMK2G	-0.107

Sequence	median seed-adjusted z-score
UCAUGAACAUUGUCAAUGATT against ADAMTS2	-0.338
GCGGGAGCAUUAUCUCAAATT against ZNF341	0.356
GCUGCUAUUUGAUAGACCATT against HNRNPM	0.499
GUGUCUCAGGGAUAGGUAATT against MICAL2	-0.0224
CCUCUAACAUUGGUUCCAATT against XPNPEP1	-1.5 (active)
AGCAGAAGAAGUUCAAAUATT against P2RX1	0.908
GGGAAGUGGUAAAUAAAGATT against MCM7	0.0993
GCCUGGUACUACUAGCUUUTT against TRPC5	-1.14 (active)
GGGUGUAACAUGUGCGGAATT against ZNF217	-0.872
CCCUCAAGGUACAAACAUUTT against POLD1	-0.715
AAGGCUACUUAACAAAGGATT against S100A10	0.366
CAUAGACUCUUACACCACATT against SC4MOL	-0.0194
AGGCCGCUGUGGACAUCAATT against CASKIN1	0.555
GUGAGAACUUUGACGAUUATT against PMP2	0.00618
CAACUGUUAUCAGAACGAUTT against ARFIP2	0.748
GAUUAUUGAGCAUAAGAUUTT against ZNF277	-0.0374
GCCCUCCUGUGCAACCAUATT against SPRR2G	0.358
CCACGAUCGUUCACAAGGATT against KCTD4	0.649
GGUGGUAUCCUGUUCACAATT against TM9SF4	-0.0191
GACAAGACGUGGUCAAGAATT against BCL2L13	0.311
GGAUCCUUCUAUACGCAUATT against SLC4A7	0
GAUUGUCAAUGGGUGUAUUTT against AOF1	-0.211

Sequence	median seed-adjusted z-score
GCAGAUACAUUGAUCGCAUTT against PRPF8	-1.54 (active)
GAGUGUACCUGGAAUGUCUTT against ARNTL2	0.102
GGCUUCUUCUCGUGCAUCATT against KCNK3	0
AGUCAAGAACAAUACCCAATT against SNRPD2	-0.849
CGACAGGGUAUCCAACUAATT against WASL	0.143
GAAGAAACUUGUGAACGAATT against MX1	-1.49 (active)
CCAUCUACAUCAGAGUCCATT against BTN1A1	0.291
ACAAAAAGGGCAUACAUUATT against S100A7A	0.212
GGGUGAUCGAGGACCCAAATT against COL8A1	-0.848
GGAGGCUUCUUUAUGAAUUTT against FXYD4	-0.0447
GAUCAUUGAGAACACGUAUTT against RNF121	-0.53
GCUGUGGAUUGUCCAACAATT against NPY5R	0.213
CCUAAGUUACUACUAGUAUTT against ENPP4	0
CGAGGAGCUGAAUUCCCAATT against SLC9A3R1	-0.418
GAAUCAAGACAAACCCGAATT against TTN	0.872
CACCUCCGAUAAGCCCUAUTT against ZIC2	-0.162
GGAAGAUGUUGACAUAUUUTT against ACAT2	1.25 (active)
GAACUUGACCAUUAUAUCATT against PHKA2	0.304
GAACUGCAAAGACCUGUUUTT against SSU72	-1.64 (active)
CAGUGGGAACGACAACUUUTT against HNRPA1P4	-0.906
GGACUGCUUCAUAUACUGATT against GLT8D1	1.22 (active)
CCAUCGUCAUGGUUACCAATT against PTPRA	-0.438

Sequence	median seed-adjusted z-score
CAAACUUCCCGAUAGAGAATT against CTDP1	-2.29 (active)
GAUACGCUAUGAACUCUCATT against RCE1	-1.19 (active)
AGACCAACCCUGGUACUUUTT against SRMS	-1.58 (active)
UGACCUACGAGGAAAUUCATT against PFKFB4	0.149
GUGCAUAAGUGUUAGGGAATT against SLC17A2	0.141
GCGUGGAAAUUGUACCCGUTT against MBNL3	-0.189
GGCGAAGAGGGAUCAAGUATT against ZNF24	0.388
AUGUGCACCUGACUACUCATT against KRT35	-0.1
GGAUGAUGUACUUCUCUCATT against MLNR	-0.038
GCAUGGUAUUGGAAUAACUTT against CHEK1	-5.1 (active)
GAACGAGUGAGAGAAUAUATT against TTC9C	-0.571
CGGCUGUGGUGAACCAGUATT against INHBB	-0.522
CUAUGGGUAUGACUACUUUTT against BPHL	-0.161
GCUUGCACUUAAUCUCACATT against LAMB2	1.12 (active)
GUGUCCAACAGAUACGGAATT against DSCAM	-0.527
CAAACGACCUUUGCCCAAATT against MED17	-2.06 (active)
GGAGAACCAGUGGAAUUCATT against LIN28B	0.407
GAACUAAGCACUACUCUAATT against DRP2	-0.0555
GGCUGUCCUUAGUACCAGATT against CFTR	-1.23 (active)
GGAGAACUACCAGAACCUUTT against ZNF74	1.17 (active)
